Assay results as given in PubChem BioAssay AID488890 (Southern Research Specialized Biocontainment Screening …, 2010).
Among all 320,000 compounds or so, about 1,300 (0.41%) were called active. Inconclusive results (about 3%) are left out. How the calls were made is not given here. The list is a sample of the results. Potency and affinity values are given separately.

Experiment: growth inhibition of non-replicating M. tuberculosis (AID 488890);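 further: plate controls were DMSO cells for no effect and high antibiotic wells for full effect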
Details: Mycobacterium tuberculosis non-replicating, at 25 µM, stronger effect = higher value

Row | Structure (SMILES) | inhibition [%]
1 | CCOP(=O)(OCC)C(NC(=O)C(F)(F)F)c1ccccc1 (centres undefined) | 3.99
2 | COc1ccc(S(=O)(=O)CCC(=O)NCCc2cccc(C)c2)cc1 | -8.54
3 | CCOc1ccc(C(=O)CC(=O)C(=O)NCCc2ccc(OC)c(OC)c2)cc1 | 31.3
4 | Cc1nc2cc(NS(=O)(=O)c3ccccc3F)ccc2s1 | 3.43
5 | COc1ccccc1Oc1cc(-n2nc(C)cc2C)ncn1 | 30
6 | CCOC(=O)c1cnc(Nc2nc3ccccc3o2)nc1CSc1ncccn1 | 1.64
7 | CCOC(=O)c1cnc(Nc2nc3ccccc3o2)nc1CSC(=S)N(CC)CC | 28.1
8 | CCn1ncc(C(=O)Nc2ccc(F)cc2)c1C | -7.3
9 | O=C(CCn1c(=S)[nH]c2ccccc2c1=O)Nc1cccc(Cl)c1 | -2.2
10 | N=c1n(Cc2ccccc2)c2ccccc2n1CC(O)COc1ccccc1 (centres undefined) | 70.8
11 | COc1ccccc1OCC(O)Cn1c(=N)n(Cc2ccccc2)c2ccccc21 (centres undefined) | 45
12 | CC(=O)Nc1ccc(OCC(O)Cn2nc(C)c(C(C)=O)c2C)cc1 (centres undefined) | -9.63
13 | COc1ccc(C(=O)C2CCCN(C(=O)c3c4c(nn3C)CCCC4)C2)cc1F (centres undefined) | -19.7
14 | COC(=O)Cc1ccc(NC(=O)c2ccc(Br)o2)cc1 | 72.6
15 | Cc1ccc(C(=O)Nc2ccc3c(c2)CCC3)o1 | 79.8
16 | O=C(Nc1ccc2c(c1)Cc1ccccc1-2)c1ccc(Br)o1 | 53.9
17 | COC(=O)c1ccc(NC(=O)C2C3C=CC(O3)C2C(=O)O)cc1 (centres undefined) | 5.13
18 | CCOC(=O)c1ccc(NC(=O)C2C3C=CC(O3)C2C(=O)O)cc1 (centres undefined) | 20.5
19 | CCN(CC)c1ccc(NC(=O)c2ccc(Br)o2)cc1 | 52.8
20 | CC(NC(=O)CCSCCC(=O)NC(C)c1ccccc1)c1ccccc1 (centres undefined) | 21.4
21 | Cc1cc(C(=O)N2CCN(c3ccc(F)cc3)CC2)on1 | 53.3
22 | COc1ccc(C2=NS(=O)(=O)N(C)C(C(=O)Nc3ccc(OC)c(OC)c3)=C2)cc1 | 17.6
23 | NC(=O)CC(NC(=O)c1ccc(Br)cc1)c1ccc(NC2CCCCCC2)c([N+](=O)[O-])c1 (centres undefined) | 7.44

Row | Structure (SMILES) | inhibition [%]
24 | CC1(C)CC(=O)c2cc(C(=O)Nn3cnnc3)c(=O)n(-c3ccccc3)c2C1 | 9
25 | CC1(C)CC(=O)c2cc(C(=O)O)c(=O)n(-c3ccccc3)c2C1 | 15.2
26 | COc1ccccc1CCC(=O)OCC(=O)NCc1ccc(OC)c(OC)c1 | -1.1
27 | COc1ccccc1C1NC(=O)CCC1[N+](=O)[O-] (centres undefined) | 3.51
28 | O=C(O)c1ccccc1Nc1ccc([N+](=O)[O-])c2nonc12 | 8.28
29 | NS(=O)(=O)c1ccc(Nc2ccc([N+](=O)[O-])c3nonc23)cc1 | 66.5
30 | O=[N+]([O-])c1c(Nc2ccccc2O)ccc2nonc12 | 61.7
31 | CCOc1ccc(Nc2ccc3nonc3c2[N+](=O)[O-])cc1 | -4.04
32 | O=C(O)c1cccc(Nc2ccc([N+](=O)[O-])c3nonc23)c1 | 16.5
33 | O=C(O)c1ccc(Nc2ccc([N+](=O)[O-])c3nonc23)cc1 | 25.2
34 | COc1ccccc1N1C(=S)N=C(Nc2c(C)cccc2C)C12CCCC2 | 15.9
35 | CC(C)(C)NC(=O)C1CCCN(S(=O)(=O)c2ccc(-n3cnnn3)cc2)C1 (centres undefined) | 17
36 | COC(=O)CNC(=O)CSc1nnc2cc(C)c3ccccc3n12 | -0.34
37 | CC(/C=C/C1[C@H](C)C[C@H](O[C@@H]2O[C@H](CO)[C@@H](O)[C@H](O)[C@H]2O)CC1(C)C)O[C@H]1O[C@H](CO)[C@@H](O)[C@H](O)[C@H]1O (some centres undefined) | -10.5
38 | Cc1ccc2c(-c3ccc([N+](=O)[O-])cc3)cc(=O)[nH]c2c1 | -4.88
39 | Cc1ccc2nc(NCc3ccco3)c(C=NCc3ccco3)c(=O)n2c1 | 0.74
40 | Cc1cccn2c(=O)c(C=Nc3ccccc3)c(NCc3ccco3)nc12 | 56.2
41 | O=C(CN1CCN(S(=O)(=O)c2ccccc2)CC1)NC(=O)NCc1ccco1 | 1.38
42 | O=C(O)c1ccccc1NCc1ccncc1 | 4.81
43 | C[C@]12CCC(=O)C=C1CCC1C2CC[C@@]2(C)C1CC[C@]2(C)O (some centres undefined) | 11.1
44 | CCOC(=O)c1cc(-c2ccc(/C=N\n3cnnc3)o2)ccc1Cl | 10
45 | O=Cc1ccc(-c2ccc(C(=O)O)cc2)o1 | -8.13
46 | CCCCOC(=O)c1cc(-c2ccc(/C=N/n3cnnc3)o2)ccc1Cl | 75.6

Row | Structure (SMILES) | inhibition [%]
47 | CCCCOC(=O)c1ccc(-c2ccc(/C=N/NC(=S)NCC)o2)cc1 | 73.2
48 | CC(=O)C1=C(O)C(=O)N(CCC(=O)O)C1c1cccc(F)c1 (centres undefined) | -0.65
49 | CCCC(=O)NNc1c2ccccc2nc2ccccc12 | 74.5
50 | O=C(NNc1c2ccccc2nc2ccccc12)c1ccc(O)cc1 | 42
51 | CCOc1ccc(S(=O)(=O)Nc2ccc(C(=O)NCCCN3CCOCC3)cc2)cc1 | -11.7
52 | CCC(C)C(NC(=O)C1CCC(C)CC1)C(=O)NCc1ccco1 (centres undefined) | -7.14
53 | C/C(=N/NC(=O)CNC(=O)c1ccccn1)c1ccc([N+](=O)[O-])cc1 | -2.72
54 | C/C(=N\NC(=O)C(c1ccccc1)c1ccccc1)c1ccccn1 | 78.2
55 | O=S(=O)(c1ccc2nc(-c3ccccc3)[nH]c2c1)N1CCN(c2ccc(Cl)cc2)CC1 | -14.5
56 | COc1ccc(/C(C)=N/Nc2ccccc2Cl)c(O)c1 | 9.47
57 | C/C(=N\Nc1ncc(Cl)cc1Cl)c1ccc(OC(F)F)cc1 | 66.3
58 | COc1ccc([N+](=O)[O-])cc1NC(=O)c1cn(-c2ccc(Cl)cc2)c(=O)c2ccccc12 | -16.7
59 | N#CC1=C(N)Oc2nc[nH]c(=O)c2C1c1cccs1 (centres undefined) | -24.7
60 | Cc1cc(C)n2nc(N)c(N=Nc3ccc(Cl)cc3)c2n1 | 74.1
61 | Cc1cc(C)n2nc(N)c(N=Nc3cccc(Cl)c3)c2n1 | 79.2
62 | Cc1ccc(CC2S/C(=N/c3ccccn3)NC2=O)cc1 (centres undefined) | 21.2
63 | O=C1N/C(=N/c2ccccn2)SC1Cc1ccccc1 (centres undefined) | 61.6
64 | Cn1ccnc1SCC(=O)Nc1cccc(O)c1 | 1.05
65 | CC/C(=N/Nc1ccccc1Cl)c1cnnc(-c2ccccc2)n1 | 5.04
66 | COCCNC(=O)Cn1cc(C(=O)c2ccccc2F)c2ccccc21 | 6.99
67 | CCC(NC(=O)c1cc(COc2cncc(Cl)c2)on1)c1ccncc1 (centres undefined) | 21.9
68 | CCC(NC(=O)c1cc(COc2cncc(Cl)c2)on1)c1ccc(C)cc1 (centres undefined) | 61.6
69 | COCCCN1C(=O)C(=O)/C(=C(/O)c2ccc(OC(C)C)cc2)C1c1ccc(O)c(OC)c1 (centres undefined) | -2.98
